Source: PubChem
NPC1 prom act: activates the NPC1 promoter | Huh7 NPC1 promoter luciferase reporter, 24 h | Potency, µM (top dose mostly 9.22 µM), hits mostly activators | hit rate 2.4% among 320,000; also: nearly all actives have a fitted effect of over 60% in size
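In 1536-well qHTS, Huh7 cells harboring an NPC1 promoter–luciferase construct received compound for 24 h; activation was quantified by luminescence following luciferase reagent addition.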
ELG1 genotox: induces genotoxicity in HEK293T cells with luciferase-tagged ELG1 | HEK293T ELG1-luciferase reporter, luminescence, 16 h | Potency, µM (doses to about 46 µM), usual class: activators | hit rate 1.3% among 330,000; also: nearly all actives have a fitted effect of over 60% in size
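Screening used a luciferase reporter fused to human ELG1 in HEK293T cells. Luminescence was read on a CCD plate imager after 16 hr exposure and 30 min ONE-Glo incubation.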
FLuc counter: firefly luciferase modulation, counter-screen for miR-21 project; hit rate 6.9% among 360,000; purified FLuc, Km substrates, luminescence inhibition; Potency, µM (highest dose often 57.5 µM), most hits filed as inhibitors; also: nearly all actives have a fitted effect of over 55% in size
Target sequence (P08659 whole entry, looked up): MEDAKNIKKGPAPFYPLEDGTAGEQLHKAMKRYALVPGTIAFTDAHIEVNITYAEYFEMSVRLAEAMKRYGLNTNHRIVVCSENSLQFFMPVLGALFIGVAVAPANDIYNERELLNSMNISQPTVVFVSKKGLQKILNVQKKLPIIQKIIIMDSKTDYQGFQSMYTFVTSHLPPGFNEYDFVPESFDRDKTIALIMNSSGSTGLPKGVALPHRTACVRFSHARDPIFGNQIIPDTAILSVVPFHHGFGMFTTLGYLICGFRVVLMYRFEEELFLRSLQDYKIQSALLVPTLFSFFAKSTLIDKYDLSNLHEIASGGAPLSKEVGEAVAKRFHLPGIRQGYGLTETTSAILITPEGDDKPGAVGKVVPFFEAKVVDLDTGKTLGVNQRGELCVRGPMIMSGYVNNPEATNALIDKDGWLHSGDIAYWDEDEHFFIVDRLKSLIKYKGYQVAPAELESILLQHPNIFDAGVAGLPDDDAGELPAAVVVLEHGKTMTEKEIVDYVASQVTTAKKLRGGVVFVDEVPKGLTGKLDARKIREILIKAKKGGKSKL
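Purified P. pyralis luciferase (10nM final) with 10uM D-luciferin and 10uM ATP (Km levels) in 50mM Tris acetate pH 7.5, 10mM Mg acetate, 0.01% Tween-20, 0.05% BSA; qHTS 6-point titration, ~60 µM downward; luminescence read.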
SMN2 splice up: SMN2 splice variant enhancement; HEK293 SMN2-luciferase splicing reporter, luminescence, 30-36 h; Potency, µM (highest dose often 46.1 µM), usual class: activators; hit rate 2.8% among 210,000; AID 1458; also: nearly all actives have a fitted effect of over 55% in size
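HEK293 cells carry an SMN2 minigene-luciferase reporter in which exon 7 inclusion puts luciferase in frame. Cells were seeded at 2000 cells/well, attached for 10-12 hours, then exposed to compounds for 30-36 hours at 37C before ONE-Glo luminescence.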
Rab9 prom act: activates the Rab9 promoter; Huh7 Rab9 promoter-luciferase reporter, luminescence, 24 h; AID 485297; hit rate 2.8% among 320,000; Potency, µM (highest dose often 9.22 µM), actives largely listed as activators; also: nearly all actives have a fitted effect of over 60% in size
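Using Huh7 cells stably transfected with Rab9 promoter–luciferase, compounds were incubated 24 h at 37 °C, 5% CO2; luciferase luminescence was read 10 min after reagent addition.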
Luc counter: counter-screen: inhibitors of Kinase-Glo firefly luciferase; Q27757; Kinase-Glo luciferase, ATP luminescence, 8 min; Potency, µM (doses to about 38.3 µM), actives largely listed as inhibitors; hit rate 0.28% among 200,000; also: nearly all actives have a fitted effect of over 60% in size
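Kinase-Glo luciferase light output from ATP and luciferin was measured with 10 uM ATP, within the enzyme's linear range. Buffer: 50 mM imidazole pH 7.2, 50 mM KCl, 7 mM MgCl2, 0.01% Tween 20, 0.05% BSA; luminescence read after 8 min at ambient temperature.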
Hits are given with their value; n = inactive; u = inconclusive; x = no result shown; [ ] = remark or other dose. Hits are enriched below; roughly 7.5% of the tested compounds scored in any of these assays. Calls follow the shape of the dose curve; as a rule, active = well fitted curve in the direction sought with a large enough effect; inconclusive = small, poorly fitted or top-dose-only effect, or another doubt; inactive = no such curve, though single readings can be large; an effect the other way counts as inactive or inconclusive.

SMILES	NPC1 prom act	ELG1 genotox	FLuc counter	SMN2 splice up	Rab9 prom act	Luc counter
CCN=c1scc(C)n1/N=C/c1ccc(O)c(O)c1O	n	n	3.4µM	n	n	n
Cc1ccc(C(=O)NCc2nnc(SCC(=O)Nc3ccccc3)n2C)cc1	n	n	21µM	n	n	n
Cc1cccc(-n2ncc3c(NNC(=O)c4ccco4)ncnc32)c1	n	n	u	x	n	x
N=C1C(c2ccccc2)=C(O)CN1c1cccc2ccccc12	n	n	n	n	n	n
COc1cccc(C(=O)COC(=O)c2cccs2)c1	u	u	0.477µM	x	n	x
CCOc1ccccc1OCCC(=O)OCC(=O)Nc1c(C)nn(-c2ccccc2)c1C	n	n	n	x	n	x
CC(=O)NCc1ccc(C(=O)CN2C(=O)NC3(CCCCC3C)C2=O)s1 (stereo unspecified)	n	n	n	x	n	x
COc1ccc(N2Cc3ccc(OC)c(OC)c3C2=O)cc1	2µM	10.3µM	4.78µM	x	u	x
O=C(CN(C(=O)CNC(=O)c1ccco1)c1cccc(F)c1)NC1CCCCC1	n	n	n	x	n	x
CCOc1cccc(-c2cc(-c3n[nH]c(=S)n3CC)c3ccccc3n2)c1	n	n	12µM	n	n	n
COc1ccc(Cl)cc1C(=O)NC1=NCCS1	n	n	u	x	n	x
O=C(NCc1ccccc1)C1CCCC1	n	n	n	x	n	x
CNC(=S)NCC(O)c1ccc([N+](=O)[O-])cc1 (stereo unspecified)	n	n	n	n	n	n
O=C(N/N=C\c1cn[nH]c1-c1ccccc1)c1cccnc1	n	n	u	n	n	n
O=C(O)c1ccc(B(O)O)cc1	x	x	x	n	x	n
Cn1c(=O)c(-c2cc(F)cc(F)c2)nc2cnc(Oc3cccc(Cl)c3)nc21	x	x	x	n	x	n
Cc1ccc(NC(=O)Nc2ccc3c(c2)OCO3)c(Br)c1	u	18.3µM	u	x	u	x
Cc1ccccc1N=CC1=C(O)c2ccccc2C1=O	u	u	0.13µM	8.9µM	0.25µM	13µM
Cc1ccc(C)c(OCCn2c(CCNC(=O)C3CCCCC3)nc3ccccc32)c1	x	x	n	n	x	x
CCN(CC)c1ccc(C=Nc2ccc(C)cc2)c(O)c1	n	n	11µM	n	n	n
COc1ccc(/C=C(\C#N)C(=O)OCC(=O)Nc2ccc(C(C)(C)C)cc2)cc1	n	n	n	x	n	n
COc1ccc(-n2ncc3c(N(C)C4CCCCC4)ncnc32)cc1	n	u	0.169µM	x	n	x
Cc1c(C(=O)N/N=C/c2ccncc2)nnn1-c1nonc1N	n	n	n	x	n	x
CCCc1cc(=O)n2[nH]c(-c3ccc(C)cc3)cc2n1	4µM	u	9.5µM	13µM	4µM	n
O=C(NCCc1nc2ccccc2[nH]1)c1cc([N+](=O)[O-])cc([N+](=O)[O-])c1	n	n	n	n	n	n
COc1ccc(NC(=O)c2c(NC(=O)C(F)(F)F)sc3c2CCCCC3)cc1	x	x	13.5µM	n	x	x
O=C(O)c1cc(-c2ccc(Cl)s2)nc2ccccc12	n	n	15.1µM	u	n	n
COc1cc(C(=O)Nc2cccc(NC(=O)c3ccccc3)c2)cc(OC)c1OC	n	n	15.1µM	x	n	x
NCCC[C@@H](CC(=O)N[C@@H]1CCCC[C@H]1C(=O)N[C@H](CC(=O)N[C@@H](CCC(=O)O)CC(=O)O)Cc1c[nH]c2ccccc12)NC(=O)C[C@H](Cc1ccccc1)NC(=O)[C@@H]1CNCC[C@H]1N	x	x	x	n	x	n
Cc1nn(CC(=O)c2ccccc2Cl)c(C)c1[N+](=O)[O-]	u	14.6µM	10.7µM	u	3.98µM	n
